Laboratory results taken from the supplement of paper PMC11417369.
± gives the standard deviation of the averaged measurements. In all, about 25,000 sequences were measured (“ln(normalized median fluorescence intensity)”: median about 7.9, highest 2% from about 11 on). Shown is part of a subset that was picked to be rich in the highest values.

test system: PfAP2-I AP2 domain 3 (GST-tagged); test: gcPBM binding intensity (ln(normalized median fluorescence intensity)); higher = stronger DNA binding
In short: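 Binding intensity is defined as the maximum Masliner-normalised natural-log median intensity across replicate spots for either probe orientation. It was measured on an Agilent 4 × 180k array of primer-extended double-stranded 36-bp intergenic genomic probes and negative controls, to which GST-tagged P. falciparum DNA-binding domains made in E. coli were applied for 1 h in 1× PBS with 1% milk, 0.2 mg/ml BSA, 0.5% salmon testes DNA and 0.03% Triton X-100. Detection was by Alexa488 anti-GST antibody and scanning at 488 nm.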

Row | Sequence | gcPBM binding intensity (ln)
1 | CACGAACACAAACACAAACACACATCATATATATAT [CACACA_site1322] | 9.25 ± 0.16
2 | GAATGAATGATAAATTTTTTTTTCTTTTTTTTTTTG [CACACA_negctrl_site333] | 7.09 ± 0.59
3 | AGCAAAACAAAAAAATTAAAATTAACATATAATCAT [GTGCAC_negctrl_site393] | 7.38 ± 0.62
4 | TTTTTTTTTTTTGTAGTGCAAATTAAAAATATATGT | 10.6 ± 0.53
5 | TATTTATAAATATGTGTGCACAATTTATTTTATAAT | 11 ± 0.26
6 | TGTATAAATATAATCACACATATATATATATATATA [CACACA_site4365] | 9.32 ± 0.53
7 | ATATATATTTCTTAAAGTACATAATAATAAAAATAT [XGTACX_site8981] | 7.79 ± 0.44
8 | ACAAATCTAAGATAGTGTACATTTATATATATATAT [XGTACX_site8740] | 9.4 ± 0.24
9 | ATTGTATTAAAATGCACACATATCAAGAGGAATTTT [CACACA_site283] | 9.095 ± 0.064
10 | TTTTTTTTCTAAATTATATGAAAATATATGTTATGT [GTGCAC_negctrl_site85] | 7.79 ± 0.23
11 | ATTTCGTAATTTATATCACACACATATATATATAAT [CACACA_site9021] | 8.06 ± 0.53
12 | ACACATAATATAAAGGTGCTATATTGTATTCATTTT [GTGCAC_site9457] | 10.1 ± 0.2
13 | AGGAAATTTTTTTTTTTTTTTTTTTTTTTTTTTTAC [TGCATGCA_negctrl_site170] | 7.5 ± 0.56
14 | AACAATTATTTATCTACACACTTTTATGTTATTTAC [CACACA_site9] | 7.88 ± 0.67
15 | TTCTTGTTCCTGAAAGTGCATATAACAAAAATAACA [GTGCAC_site9635] | 9.99 ± 0.3
16 | GTATAATATTTTAATGCACACACACTAATAAAAAAA [CACACA_site8939] | 11.1 ± 0.76
17 | TTTTCTTACACGAATTTTAAATTCAATATTAAACAT [CACACA_negctrl_site286] | 8.03 ± 0.44
18 | CAACCTTTTTTGTTGGTGCATAATTTTTTTTTCTTT | 10.9 ± 0.52
19 | ATATGTAGAAGTAATGCACACATATGTATATATATA [CACACA_site8796] | 10.8 ± 0.48
20 | AAAATCTAATATAATGCACACATAAAAAAAAATCAA [CACACA_site9211] | 10.9 ± 0.59
21 | ACATAATATACTATTGTGCACATATATATATATATA [GTGCAC_site9761] | 10.88 ± 0.085
22 | AGAGATACATAAAAAAGTACATATAAAATTTAGGAA [XGTACX_site7201] | 7.96 ± 0.19
23 | TTAGTAAATACATTTGCACACATTATTTTTTAACAT [CACACA_site5448] | 9.36 ± 0.11

Row | Sequence | gcPBM binding intensity (ln)
24 | TTAATATAACTTTTTGCACACTTAATTTTTTTTTTT [CACACA_site3364] | 9.32 ± 0.085
25 | AATATAAATAATTATACACACTTAATATATATATAC [CACACA_site5533] | 7.9 ± 0.33
26 | ATGAAACAGTAACATTGTACTTTTACAAAAAAATAA [XGTACX_site806] | 7.7 ± 0.33
27 | AATATATATAAAAAAGTGCATTAGGATAACCATATA [GTGCAC_site9590] | 11.2 ± 0.57
28 | GATAAAATCACTGGTGCATGTAGATATATAATATTA [TGCATGCA_site589] | 9.12 ± 0.085
29 | ATGTTATAAGATTTATGTACACACATATACACACCT [XGTACX_site1316] | 8.35 ± 0.21
30 | TATATATATATATATGTGCACTGAAAGAATTATACA [GTGCAC_site9586] | 10.7 ± 0.13
31 | TGAACATATTAAAATTGTACATATGCACAATATGTA [XGTACX_site6801] | 8.53 ± 0.29
32 | TATAATATTTGGTGCACACAAATTAACAACTGTTTA [CACACA_site3742] | 11.1 ± 0.39
33 | AGATATAATAAATATACACACATATATATATATATA [CACACA_site962] | 9.2 ± 0.76
34 | TTTTTTTTTTGTAATTGTACTTTTTTAATACTTCTA [XGTACX_site4195] | 7.74 ± 0.82
35 | GTTAATATTTTTGGGGGTACTTAAAAAAAAAAAAAA [XGTACX_site1477] | 9.29 ± 0.26
36 | GTGCAAAATATTTTTACACACAAATTTTTACAACAG [CACACA_site3357] | 9.99 ± 0.63
37 | TCTTTTTTGAACTAGCGTACATGAAAATATTTATAG [XGTACX_site7359] | 7.83 ± 0.28
38 | TCACTTTTATAATATAATATTCTATATCTTATTTTT [GTGCAC_negctrl_site717] | 7.47 ± 0.47
39 | CATATAAGACAAAAGGTGCAATTTTAATGCTTTTAT [GTGCAC_site9432] | 9.99 ± 0.071
40 | TAGTTCTTTTAATTTAGTATTATACAATATTGGAAA [CACACA_negctrl_site521] | 7.49 ± 0.47
41 | AAGAACATATTATATACATGCATAATTCGATAGATT [TGCATGCA_site882] | 7.9 ± 0.69
42 | ATTTTTATTCAGTTCACACACGCTTTAATATTATAT [CACACA_site3465] | 8.3 ± 0.58
43 | ATAAAATAAAGGAAAAATATTAAGTTTTAAGAAAAT [CACACA_negctrl_site1066] | 7.6 ± 0.76
44 | AATATATTTTTATATTGTACAAAAGAAAAAAAATAT [XGTACX_site1689] | 8.05 ± 0.48
45 | TAAATTATTATCCCCTCACACACAAAAATAAAAAGA [CACACA_site2886] | 8.56 ± 0.25
